Shown are actives, neighbours in structure and some others; about 7.6% of the full set was active somewhere.
KCNH2 3.1 inh: inhibitors of human KCNH2 3.1 potassium channel isoform; U2OS KCNH2 3.1, thallium flux FluxOr; stronger effect = lower value; 340,000 tested, 0.95% active; activity change, % (tested at about 1.8 µM); AID 720553;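 active means maximum activity change below -70%; inconclusive means maximum activity change from -70% to -50%; inactive means maximum activity change above -50%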;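 further: thallium influx rate constant from kinetic fluorescence after stimulation buffer; on the % scale 0 is the no-effect control and ±100 the full control effect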
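Virally transduced U2OS (3.1 isoform, 4 h infection in dark at RT) → overnight 37 C → FluxOr + Red40 in HBSS/HEPES, 45 min → stimulation buffer, 2 min kinetic read → rate constant vs DMSO controls.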
KB-3-1 tox: kills parental KB-3-1 adenocarcinoma cells; KB-3-1 viability, CellTiter-Glo ATP luminescence, 72 h; Potency, µM (doses to about 46.1 µM), hits mostly cytotoxic; 400,000 tested, 1.4% active; further: potency means the concentration at half of the fitted maximal effect; on the % scale 0 is the no-effect control and ±100 the full control effect; nearly all actives have a fitted effect of over 60% in size
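Cytotoxicity in the drug-sensitive parental line KB-3-1 was scored as loss of CellTiter-Glo luminescence following 72 h incubation with compound. Values come from curve fitting of normalized concentration-response data.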
SW480 rerep: induces DNA re-replication in SW480 colon adenocarcinoma cells | 340,000 tested, 1.8% active | Potency, µM (top dose mostly 46.1 µM), inactives show top-dose re-replication activation, usual class: activators | SW480 DNA re-replication, Hoechst DNA content imaging, 48 h; further: potency means the concentration at half of the fitted maximal effect; % of control where 0% means no effect; nearly all actives have a fitted effect of over 55% in size
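Compounds, transferred as 23 nL by pin tool, were incubated with cells for 48 hr; DNA content per nucleus was then quantified by Hoechst staining and fluorescence plate imaging.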
hERG WT inh: blocks the wildtype human KCNH2 potassium channel. U2OS, BacMam KCNH2, thallium flux FluxOr; stronger effect = lower value. 340,000 tested, 0.37% active. Q12809. activity change, % at 1.84 µM. AID 720551;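 active means maximum activity change below -70%; inconclusive means maximum activity change between -70% and -50%; inactive means maximum activity change above -50%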; further: on the % scale 0 is the no-effect control and ±100 the full control effect
Target sequence (Q12809 whole entry, looked up): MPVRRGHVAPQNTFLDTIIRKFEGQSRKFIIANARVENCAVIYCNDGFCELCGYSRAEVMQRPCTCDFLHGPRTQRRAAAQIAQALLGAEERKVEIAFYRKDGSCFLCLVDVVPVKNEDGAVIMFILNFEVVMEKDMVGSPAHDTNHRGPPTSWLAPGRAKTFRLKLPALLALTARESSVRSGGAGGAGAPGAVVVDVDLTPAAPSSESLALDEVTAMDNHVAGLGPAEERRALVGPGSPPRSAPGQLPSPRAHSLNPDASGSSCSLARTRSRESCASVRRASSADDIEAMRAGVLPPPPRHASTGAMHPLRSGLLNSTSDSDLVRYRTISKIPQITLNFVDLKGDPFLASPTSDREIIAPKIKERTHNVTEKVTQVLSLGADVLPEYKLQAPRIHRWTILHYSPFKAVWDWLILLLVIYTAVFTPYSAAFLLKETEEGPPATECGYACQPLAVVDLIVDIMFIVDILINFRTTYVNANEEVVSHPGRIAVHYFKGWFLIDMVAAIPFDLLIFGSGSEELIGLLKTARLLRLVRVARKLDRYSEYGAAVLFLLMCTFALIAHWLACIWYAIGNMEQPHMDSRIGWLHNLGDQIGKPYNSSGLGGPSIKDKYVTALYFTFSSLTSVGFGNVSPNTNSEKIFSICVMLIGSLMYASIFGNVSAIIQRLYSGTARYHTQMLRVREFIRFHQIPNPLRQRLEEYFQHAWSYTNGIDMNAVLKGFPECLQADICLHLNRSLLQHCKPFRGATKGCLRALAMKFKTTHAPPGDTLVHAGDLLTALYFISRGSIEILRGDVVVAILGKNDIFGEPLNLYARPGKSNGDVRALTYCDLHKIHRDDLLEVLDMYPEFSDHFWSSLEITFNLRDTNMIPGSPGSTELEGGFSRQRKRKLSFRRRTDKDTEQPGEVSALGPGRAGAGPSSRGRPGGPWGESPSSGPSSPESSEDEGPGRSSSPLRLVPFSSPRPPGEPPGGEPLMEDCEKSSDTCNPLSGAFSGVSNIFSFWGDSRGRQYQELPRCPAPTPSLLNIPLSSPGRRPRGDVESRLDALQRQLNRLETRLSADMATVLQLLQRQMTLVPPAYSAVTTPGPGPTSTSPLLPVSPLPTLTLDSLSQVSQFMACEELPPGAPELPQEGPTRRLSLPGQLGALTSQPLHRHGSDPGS
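U2OS cells were transduced with wild-type KCNH2 virus (2.03 x 10^8 / mL) for 4 h at room temperature, then cultured overnight at 37 C. Thallium flux was read with FluxOr dye. Rate constants were normalized to DMSO controls.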
MCF10A rereplic: induces DNA re-replication in MCF 10a normal breast cells | MCF 10A DNA re-replication, Hoechst nuclear intensity, 48 h | Potency, µM (highest dose often 46.1 µM), inactives show top-dose activity, positive = re-replication, hits mostly activators | 350,000 tested, 2.9% active; further: potency means the concentration at half of the fitted maximal effect; % of control where 0% means no effect; nearly all actives have a fitted effect of over 50% in size
KB-V1 cytotox: KB-V1 MDR subline cytotoxicity. KB-V1 MDR cells viability, CellTiter-Glo, 72 h. Potency, µM (titrated, usually from 46.1 µM), hits mostly cytotoxic. 400,000 tested, 3.4% active. AID 1347076; further: potency means the concentration at half of the fitted maximal effect; on the % scale 0 is the no-effect control and ±100 the full control effect; nearly all actives have a fitted effect of over 60% in size
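Drug-selected KB-V1 cells, grown in DMEM lacking phenol red with 10% FBS, receive compound titrations; after three days at 37 degrees C, surviving cell ATP is quantified by CellTiter-Glo luminescence and responses normalized and curve-fitted.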
Numbers without * were called inactive; [ ] = another dose, or the depositor's remark. Unless noted, the call rests on the fitted dose curve; in most records, active means well fitted curve in the direction sought with a large enough effect; inconclusive means small, poorly fitted or top-dose-only effect, or another doubt; inactive means no such curve, though single readings can be large; an effect the other way counts as inactive or inconclusive.

How did O=S(NCc1ccco1)C12CC3CC(CC(C3)C1)C2 (stereo unspecified) do in these assays?
KCNH2 3.1 inh: 1; KB-3-1 tox: inactive; SW480 rerep: -2%; hERG WT inh: -7; MCF10A rereplic: 21µM*; KB-V1 cytotox: inactive

How did CCc1nnc(NC(=O)c2ccc(COc3ccc(C)cc3)o2)s1 do in these assays?
KCNH2 3.1 inh: 7; KB-3-1 tox: inactive; SW480 rerep: -3%; hERG WT inh: 0; MCF10A rereplic: -1%; KB-V1 cytotox: inactive

What do the screens show for `Cc1cccc(C)c1NC(=O)COC(=O)/C=C/c1ccc(S(=O)(=O)N2CCOCC2)cc1`?
KCNH2 3.1 inh: 15; KB-3-1 tox: inactive; SW480 rerep: 2%; hERG WT inh: 4; MCF10A rereplic: -9%; KB-V1 cytotox: inactive

What do the screens show for `COc1ccc(C(CNC(=O)CNC(=O)c2cccc(C)c2)N2CCOCC2)cc1` (stereo unspecified)?
KCNH2 3.1 inh: 4; KB-3-1 tox: inactive; SW480 rerep: -8%; hERG WT inh: 0; MCF10A rereplic: -5%; KB-V1 cytotox: inactive

Results for CCOc1ccc2nc(SCC(=O)Nc3ccc4c(c3)OCO4)sc2c1 ?
KCNH2 3.1 inh: 0; KB-3-1 tox: inactive; SW480 rerep: 25%; hERG WT inh: -4; MCF10A rereplic: 3%; KB-V1 cytotox: 16µM*

What do the screens show for `Cc1ccc(N2C(=O)CSC23C(=O)N(CC(=O)Nc2ccc(C(C)C)cc2)c2ccccc23)cc1C` (stereo unspecified)?
KB-3-1 tox: inactive; KB-V1 cytotox: inactive

What do the screens show for `CCN(CC)C(=O)c1sc(NC(=O)c2ccc(Br)o2)c(C(=O)OC)c1C`?
KCNH2 3.1 inh: 15; KB-3-1 tox: inactive; SW480 rerep: 9%; hERG WT inh: -10; MCF10A rereplic: inconclusive; KB-V1 cytotox: 9.2µM*

What do the screens show for `NC(=O)Cn1cc(/C=N\NS(=O)(=O)c2ccc(Cl)cc2)c2ccccc21`?
KCNH2 3.1 inh: 15; KB-3-1 tox: inactive; SW480 rerep: 1%; hERG WT inh: 7; MCF10A rereplic: 5%; KB-V1 cytotox: inactive

What do the screens show for `C[C@@H]1CCC[C@H](C)N1`?
SW480 rerep: 1%[20.6 µM]; MCF10A rereplic: 5%[20.6 µM]

What do the screens show for `Cc1ccc(NC(=O)COC(=O)c2ccc3ncsc3c2)c(C)c1`?
KCNH2 3.1 inh: -14; KB-3-1 tox: inactive; hERG WT inh: -5; KB-V1 cytotox: inconclusive

Results for CCc1ccc(S(=O)(=O)Nc2cc(SCC(=O)O)c(O)c3ccccc23)cc1 ?
KCNH2 3.1 inh: -3; KB-3-1 tox: inconclusive; SW480 rerep: inconclusive; MCF10A rereplic: inconclusive; KB-V1 cytotox: inconclusive

How did Cc1ccc(NC(=O)c2cc(S(=O)(=O)NCCC3=CCCCC3)ccc2F)cc1 do in these assays?
KCNH2 3.1 inh: -7; KB-3-1 tox: inconclusive; SW480 rerep: 25%; hERG WT inh: 0; MCF10A rereplic: inconclusive; KB-V1 cytotox: 2.3µM*

Results for COC(=O)CCCn1cc(CN2CC(N3CCN(C4CCN(C)CC4)CC3)CS2(=O)=O)nn1 (stereo unspecified) ?
KB-3-1 tox: inactive; KB-V1 cytotox: inactive

How did C#CCN1[C@@H]2CCN(C2)c2cc(Br)ccc2S1(=O)=O do in these assays?
KCNH2 3.1 inh: -7; KB-3-1 tox: inactive; SW480 rerep: -17%; hERG WT inh: -9; MCF10A rereplic: 0%; KB-V1 cytotox: inactive

Results for Cc1nc(-c2ccccc2)sc1C(=O)/C=C/c1ccc(Cl)cc1 ?
KCNH2 3.1 inh: 8; KB-3-1 tox: inconclusive; SW480 rerep: 2%; hERG WT inh: -11; MCF10A rereplic: 4.1µM*; KB-V1 cytotox: inconclusive

Results for COc1ccc(C2SCCN2C(=S)Nc2ccc(Cl)cc2)cc1 (stereo unspecified) ?
KCNH2 3.1 inh: 1; KB-3-1 tox: inconclusive; SW480 rerep: 4%; hERG WT inh: -3; MCF10A rereplic: -2%; KB-V1 cytotox: 23µM*

How did Cc1ccc(N(Cc2cc3ccccc3[nH]c2=O)C(=O)c2cccs2)cc1C do in these assays?
KCNH2 3.1 inh: -14; KB-3-1 tox: inactive; SW480 rerep: inconclusive; hERG WT inh: 6; MCF10A rereplic: -4%; KB-V1 cytotox: inconclusive

What do the screens show for `CC(=O)Oc1ccc(OC(C)=O)c(SCCCCCN2CCOCC2)c1`?
KCNH2 3.1 inh: 4; KB-3-1 tox: inactive; SW480 rerep: inconclusive; hERG WT inh: -5; MCF10A rereplic: 4.1µM*; KB-V1 cytotox: inactive
